In PubChem BioAssay (EPA / NIEHS):
“And” between values parts separate entries of the source, which are not always exact repeats. Equal entries are not always repeated. Some compounds were tested as several samples or in several runs, with calls that do not always agree. The source made the active and inactive calls. How the source made its calls: active means hit-call score of the fitted dose curve at least 0.9, where 1 is the maximum; inactive means score below 0.9.

Experiment: APR_HepG2_P-H2AX_72hr: Apredica 72-hour HepG2 Assay for H2AX Phosphorylation (AID 2282916)
Settings: imaging, actives raise or lower the signal
Description: APR_HepG2_72hr is a cell-based, multiplexed-readout assay that uses HepG2, a human liver cell line, with measurements taken at 72 hours after chemical dosing in a 384-well plate.APR_HepG2_P-H2AX_72hr is one of 10 assay component(s) measured or calculated from the APR_HepG2_72hr assay. It is designed to make measurements of dna content, a form of viability reporter, as detected with fluorescence intensity signals by HCS Fluorescent Imaging technology.Data from the assay component APR_HepG2_P-H2AX_72hr was analyzed into 1 assay endpoint. This assay endpoint, APR_HepG2_P-H2AX_72hr, was analyzed with bidirectional fitting relative to DMSO as the negative control and baseline of activity. Using a type of viability reporter, measures of protein for gain or loss-of-signal activity can be used to understand the signaling at the pathway-level as they relate to the gene . Furthermore, this assay endpoint can be referred to as a primary readout, because this assay has produced multiple assay endpoints where this one serves a signaling function. To generalize the intended target to other relatable targets, this assay endpoint is annotated to the dna binding intended target family, where the subfamily is cellular response to DNA damage stimulus.
Cells were treated with dimethyl sulfoxide (DMSO) as a solvent control at a final concentration of 0.5% v/v or with compounds in DMSO with a resulting final DMSO concentration of 0.5% v/v. Compound treatment was done at concentrations of 0.39, 0.78, 1.56, 3.12, 6.24, 12.5, 25, 50, 100, and 200 uM in duplicate on each plate. Cells were treated with compounds for 1, 24, or 72 hr. Carbonyl […] m-chloro-phenylhydrazone (CCCP) and taxol were used as positive controls for mitochondrial function and cytoskeletal stability, respectively; DMSO served as the negative control for this experiment. Cells were fixed by the direct addition of 50 uL formaldehyde in Hank's Balanced Salt Solution (HBSS) to a final concentration of 3.7%. After incubation in the fixation medium for 30 min at room temperature (293-298 K), cells were rinsed twice with HBSS and treated with cell permeabilization buffer (16 uL of 0.5% Triton X-100) for 10 min at room temperature (293-298 K) before labeling. For mitochondrial membrane potential and mitochondrial measurements, pre-fixed cells were incubated with 50 uL of MitoTracker Red CMXRos (Invitrogen) at a concentration of 250 nM for 30 min before fixation. In the remaining cases, post-fixed cells were labeled by incubation with a multiplexed mixture of primary antibodies in HBSS for 60 min at room temperature (293-298 K) to detect immunoreactivity of c-Jun (1:500), phospho-histone H3 (1:100), phospho-histone H2A.x (1:200), p53 (1:400), alpha-tubulin (1:200) and Hoechst 33342 (2 ug/mL). Cells were labeled for multiplexed imaging on two separate plates: a) Hoechst 33342, MitoTracker Red, phospho-histone H3, and alpha-tubulin, and b) Hoechst 33342, phospho-histone H2A.x, and c-Jun. A final rinse with HBSS (50 uL) was performed before analysis. The primary and secondary antibodies for the proteins were phospho-histone H3 (rabbit anti-phospho-histone H3 and FITC-donkey anti-rabbit IgG), phospho-histone H2A.x (mouse anti-phospho-histone H2A.x and FITC-donkey anti-mouse IgG), c-Jun (rabbit anti-phospho-c-Jun and Cy3-donkey anti-rabbit IgG), p53 (sheep anti-p53 and Cy5-donkey anti-sheep IgG), alpha-tubulin (mouse anti-alpha-tubulin and Cy5-donkey anti-mouse IgG). These antibodies are available as the CellCiphr HepG2 assay kit (Millipore).Digital images of each well were captured using a Cellomics ArrayScan VTI (Thermo Scientific Cellomics) (0.8 NA objective, 0.63x optical coupler, and XF-93 filter set) at 20x magnification. The images were acquired using the autofocus feature of the ArrayScan instrument, which entails the following steps. First, the camera focuses on channel 1 (Hoechst 33342), where nuclei are identified. Second, a Z offset of 1 um is used for capturing mitochondria (MitoTracker Red). […]

Row | Structure (SMILES) | outcome | AC50
1 | O=C(c1ccccc1)C1CCCCC1 | inactive | 
2 | CC(C)(c1ccc(O)cc1)c1ccc(O)cc1 | inactive | 114 µM (active) and 105 µM (active)
3 | COC(=O)c1ccc(CNS(C)(=O)=O)cc1S(=O)(=O)NC(=O)Nc1nc(OC)cc(OC)n1 | inactive | 
4 | Oc1ccc(C(c2ccc(O)cc2)C(Cl)(Cl)Cl)cc1 | inactive | 
5 | COC(=O)c1ccccc1C(=O)O | inactive | 
6 | CC1(C)C(C=C(Cl)Cl)C1C(=O)OCc1cccc(Oc2ccccc2)c1 (stereo not given) | inactive | 
7 | CC(=O)S[C@@H]1CC2=CC(=O)CC[C@]2(C)[C@H]2CC[C@@]3(C)[C@@H](CC[C@@]34CCC(=O)O4)[C@H]12 |  | 35 µM (active)
8 | COC(=O)c1ccccc1S(=O)(=O)NC(=O)Nc1nc(OC(F)F)cc(OC(F)F)n1 | inactive | 
9 | O=C(O)c1ccccc1 | inactive | 
10 | CCCOC(=O)c1ccc(C(=O)OCCC)nc1 | inactive | 
11 | C=CCOC(Cn1ccnc1)c1ccc(Cl)cc1Cl (stereo not given) | inactive | 
12 | C#C[C@]1(O)CC[C@H]2[C@@H]3CCC4=CC(=O)CC[C@@H]4[C@H]3CC[C@@]21CC | inactive | 
13 | CCSC(=O)N(CC(C)C)CC(C)C | inactive | 
14 | S=C(S)NCCNC(=S)S.[Mn+2].[S-]C([S-])=NCCN=C([S-])[S-].[Zn+2] | inactive | 50 µM (active) [middle of 6 runs]
15 | O=C(O)C1(C(=O)Nc2ccc(Cl)cc2Cl)CC1 | inactive | 
16 | CCCN(CCC)c1c([N+](=O)[O-])cc(C(F)(F)F)c(N)c1[N+](=O)[O-] | inactive | 
17 | CCCOC(=O)NCCCN(C)C | inactive | 
18 | COc1c(Cl)ccc(Cl)c1C(=O)O | inactive | 
19 | CCCCOC(=O)[C@@H](C)Oc1ccc(Oc2ccc(C(F)(F)F)cn2)cc1 | inactive | 

Row | Structure (SMILES) | outcome | AC50
20 | CC(C)CCCCCCc1ccc(O)cc1 |  | 30.1 µM (active)
21 | CCCCOC(=O)C(C)Oc1ccc(Oc2ccc(C(F)(F)F)cn2)cc1 (stereo not given) | inactive | 
22 | OB(O)O | inactive | 
23 | CCCCC(CC)COC(=O)c1ccccc1C(=O)O (stereo not given) | inactive | 
24 | CCC(C)OC(=O)N1CCCCC1CCO (stereo not given) | inactive | 
25 | COC(=O)c1ccc(I)cc1S(=O)(=O)NC(=O)Nc1nc(C)nc(OC)n1 | inactive | 
26 | CCOC(=O)C(C)Oc1ccc(Oc2nc3ccc(Cl)cc3o2)cc1 (stereo not given) | inactive | 
27 | S=C([S-])NCCNC(=S)[S-].[Mn+2] | inactive | 
28 | CCN(Cc1c(F)cccc1Cl)c1c([N+](=O)[O-])cc(C(F)(F)F)cc1[N+](=O)[O-] | inactive | 
29 | Cc1nn(C)c(Oc2ccccc2)c1C=NOCc1ccc(C(=O)OC(C)(C)C)cc1 | inactive | 
30 | CC(C)(C)[C@@H](O)[C@@H](Cc1ccc(Cl)cc1)n1cncn1 | inactive | 
31 | C[C@]12C[C@H](O)[C@H]3[C@@H](CCC4=CC(=O)CC[C@@]43C)[C@@H]1CC[C@@H]2C(=O)CO |  | 34.5 µM (active)
32 | CCOC(=O)[C@H](C)Oc1ccc(Oc2nc3ccc(Cl)cc3o2)cc1 | inactive | 
33 | O=C(c1ccc(O)cc1O)c1ccc(O)cc1O | inactive | 
34 | CCOC(=O)NCCOc1ccc(Oc2ccccc2)cc1 | inactive | 
35 | CCNc1nc(N)nc(Cl)n1 | inactive | 
36 | CCC(O)=C1C(=O)CC(C(=O)O)CC1=O (stereo not given) | inactive | 
37 | CCCCCCC(C)OC(=O)COc1nc(F)c(Cl)c(N)c1Cl (stereo not given) | inactive | 
38 | CSC(=O)c1cccc2nnsc12 | inactive | 
